A selection: hits, their analogues and other compounds. The true share with any hit is near 10%.
Pf growth 96h: inhibits malaria parasite growth, 96 h | P. falciparum luciferase reporter growth, 96 h | Potency, µM (titrated, usually from 28.7 µM), actives largely listed as inhibitors | hit rate 6.9% among 320,000 | AID 504834
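P. falciparum expressing integrated firefly luciferase grown in erythrocytes (2% hematocrit, 0.05% parasitemia final) with compounds for 96 hours at 37 C, 5% CO2. Growth inhibition read as loss of luminescence after adding luciferase detection reagent.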
SARS PLpro yeast: inhibitors of SARS-CoV papain-like protease in yeast. Potency, µM (doses to about 32.9 µM), most hits filed as activators. hit rate 0.19% among 330,000. S. cerevisiae expressing SARS-CoV PLpro, growth rescue; calls by dose curve; note: nearly all actives have a fitted effect of over 55% in size
Pf growth 48h: inhibits P. falciparum growth in the first generation, 48 h. P. falciparum luciferase growth in erythrocytes, 48 h. Potency, µM (top dose mostly 28.7 µM), actives largely listed as inhibitors. hit rate 5.9% among 310,000
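Luciferase-expressing parasites in RBCs, 2% Hct / 0.1% parasitemia final; RPMI 1640 + 0.5% Albumax; 37 C, 5% CO2, one generation; luminescence read-out, lower signal = inhibition.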
NS1 function inh: influenza NS1 inhibition. Potency, µM (doses to about 46.1 µM). hit rate 0.4% among 270,000. AID 2326; calls by dose curve; note: actives are rising curves; nearly all actives have a fitted effect of over 50% in size
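A cell-based growth assay was used: compounds that relieve NS1-induced slow growth of budding yeast raise OD600. Assay medium was yeast nitrogen base with ammonium sulphate and -URA supplement, pH 6.0, with 2% galactose.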
A number is an active result; . = inactive; ? = inconclusive; / = no result shown. Unless noted, calls come from the whole dose curve; as a rule, active = well fitted inhibition curve with a large enough effect; inconclusive = small, poorly fitted or top-dose-only effect, or another doubt; inactive = no such curve, though single readings can be large or run the other way.

SMILES	Pf growth 96h	SARS PLpro yeast	Pf growth 48h	NS1 function inh
Cc1cnc(NC(=O)c2cc(S(=O)(=O)N(C)C)ccc2N2CCCC2)s1	/	.	/	/
COC(=O)[C@@]12CCCN1[C@H](c1ccc(-c3ccc(OC)cc3)cc1)[C@@H]1C(=O)N(C)C(=O)[C@@H]12	9.28µM	.	5.86µM	/
CCOC(=O)[C@H]1[C@H]2COc3ccccc3[C@@H]2N2C(=O)c3ccc(Cl)cc3NC(=O)[C@@]12C	?	.	?	/
CC(SCc1ccccc1)C(=O)N/N=C/c1ccc(OCC(=O)NCc2ccco2)cc1 (stereo not drawn)	1.7µM	.	.	.
COC(=O)c1ccc(NC(=O)CN2CCN(S(=O)(=O)c3ccc(Br)cc3)CC2)cc1	9.3µM	.	.	.
COc1ccc(C(=O)CC2SC(N)=NC2=O)cc1 (stereo not drawn)	.	.	.	.
CNCC(C)COc1ccccc1OCc1ccccc1 (stereo not drawn)	12µM	.	?	.
COc1ccc(S(=O)(=O)N2CCN(C(=O)c3ccc([N+](=O)[O-])o3)CC2)cc1	?	.	?	.
Cc1cccc(NC(=O)c2ccc(Cl)c(S(=O)(=O)N3CCCC3)c2)n1	7.38µM	.	?	.
COc1cc(C2C3=C(CC(C)(C)CC3=O)N(C)C3=C2C(=O)CC(C)(C)C3)ccc1O	.	/	.	?
O=C(COC(=O)C12CC3CC(CC(O)(C3)C1)C2)Nc1ccc(Br)cc1F	.	.	.	/
COc1ccccc1NC(=O)CCCN1C(=O)C2CC=CCC2C1=O (stereo not drawn)	6.57µM	.	.	.
COc1cc(NC(=O)NNC(=O)c2cc3occc3n2C)cc(OC)c1OC	.	.	.	?
CCC(C)(C)NC(=O)C(c1ccc(C)cc1)N(Cc1ccco1)C(=O)Cn1nnc2ccccc21 (stereo not drawn)	.	.	?	.
COc1cccc(NC(=O)C2CCN(S(=O)(=O)c3ccc4c(c3)NC(=O)C(C)S4)CC2)c1 (stereo not drawn)	.	.	?	.
Cc1ccc(-c2nnn(CC(=O)N(CC(=O)NCc3ccccc3)c3cccc(C)c3C)n2)o1	?	.	14.7µM	.
CN(C)CCCNC(=S)NCC(c1ccc(Cl)cc1Cl)c1c[nH]c2ccccc12 (stereo not drawn)	2.08µM	.	?	.
O=C(NC(=S)Nc1ccc(NC(=O)c2cccs2)cc1)c1cc2ccccc2o1	.	.	3.29µM	.
CCN(CC)S(=O)(=O)c1ccc(N2CCN(c3cccc(OC)c3)CC2)c([N+](=O)[O-])c1	9.3µM	.	?	.
Cc1ccccc1NC(=O)NNC(=O)COc1ccc2ccccc2c1	?	.	.	.
C/C(=N/NC(=O)CSc1nc2ccccc2s1)c1ccncc1	.	.	.	.
COC(CNC(=O)C(=O)Nc1cc2c3c(c1)CCN3C(=O)CC2)OC	.	.	.	.
O=c1cc(-c2cccc([N+](=O)[O-])c2)[nH][nH]1	.	.	.	?
O=C(N/N=C/c1cc([N+](=O)[O-])ccc1O)c1cccc(NC(=O)c2cccc(Cl)c2)c1	.	.	2.33µM	.
O=[N+]([O-])c1cccc(/C=C2\CCC(/C=N/Nc3ccc4ccccc4n3)=C2N2CCOCC2)c1	0.415µM	.	?	.
SMILES	Pf growth 96h	SARS PLpro yeast	Pf growth 48h	NS1 function inh
O=C(COc1cc2oc(=O)c3c(c2cc1Cl)CCC3)NCc1ccccn1	.	.	.	.
O=c1c2ccccc2nc(/C=C/c2ccccc2)n1-c1ccccc1O	?	.	9.3µM	.
Cc1ccc2c(C)nc(NC3=NCN(CCc4ccccc4)CN3)nc2c1	.	.	2.62µM	.
Cc1ccc(OCc2cc(C(=O)N(C)CCc3nc4ccccc4[nH]3)no2)cc1C	.	.	?	.
CCc1cc(-c2n[nH]c(C)c2-c2nc3ccccc3n2C)c(O)cc1O	13µM	.	?	.
CCCCNCCCOc1ccc(C)cc1Br	2.3µM	.	?	.
COC1CC2CCC(C)[C@](O)(O2)C(=O)C(=O)N2CCCCC2C(=O)OC(C(C)CC2CCC(O)C(OC)C2)CC(=O)C(C)/C=C(/C)C(O)C(OC)C(=O)C(C)CC(C)C=CC=C/C=C\1C (stereo partly drawn)	1.9µM	/	3.8µM	/
CCOC(=O)c1c(C)[nH]c(C)c1C(=O)COC(=O)c1cccc(S(=O)(=O)N(CC)CC)c1	9.3µM	.	15µM	.
CCOC(=O)C1=C(C)N(C)C(C)=C(C(=O)OCC)C1c1ccccc1	?	.	5.22µM	.
O=C(c1cccc(S(=O)(=O)N2CCCCCC2)c1)N1CCN(c2ccccc2F)CC1	.	.	11.7µM	.
COc1ccccc1NS(=O)(=O)c1cccc(C(=O)N/N=C/c2ccc([N+](=O)[O-])o2)c1	1.7µM	.	1.9µM	/
Cc1ccc(SCC(=O)N(C)CC(=O)Nc2cccc(F)c2)c(C)c1	.	.	.	/
CCCn1c(=O)c2sccc2n2c(CCCC(=O)NCc3ccco3)nnc12	15µM	?	?	.
CC(=O)Nc1nonc1NC(=O)CSc1nc2ccccc2o1	.	.	?	.
COc1ccccc1CNC(=O)c1ccc(NC2=NC3CS(=O)(=O)CC3S2)cc1 (stereo not drawn)	11.7µM	.	.	.
CC/C(=N/NS(=O)(=O)c1ccc(Cl)cc1)c1ccc(O)cc1	.	.	.	.
CCN1C(=O)[C@H]2[C@@H](c3ccc(-c4ccc(F)cc4)c(OC)c3)N[C@@](C)(C(=O)OC)[C@H]2C1=O	?	.	?	/
Cc1ccnc(NC(=O)C2CCN(S(=O)(=O)c3ccc4c(c3)CC(C)N4C(=O)C3CCC3)CC2)c1 (stereo not drawn)	?	.	10µM	.
CN(Cc1nc(-c2cccs2)no1)CC1(N2CCOCC2)CCCCC1	.	.	?	.
Cc1onc(-c2ccccc2Cl)c1C(=O)N1CCN(c2ncccn2)CC1	.	.	.	.
Cc1ccc(-n2c(CNC(=O)c3cccs3)nnc2SCC(=O)NO)cc1	?	.	?	/
CCOC(=O)CNC(=O)CSc1nnc(CCc2nc3ccccc3[nH]2)n1C	.	.	.	.
COc1cccc(NC(=O)CN2C(=O)NC(C)(c3ccc(C)cc3)C2=O)c1 (stereo not drawn)	.	.	.	.
CCN(CC)Cc1cc(NC2=NS(=O)(=O)c3ccccc32)ccc1OC(=O)C(C)C	/	.	/	.
COc1ccc(-c2nnc(NC(=O)c3ccc([N+](=O)[O-])o3)o2)c(OC)c1	12µM	.	15µM	.
SMILES	Pf growth 96h	SARS PLpro yeast	Pf growth 48h	NS1 function inh
COCCN(Cc1cc2cc(C)ccc2n2nnnc12)C(=S)Nc1cccc(C)c1	.	.	5.2µM	/
COc1ccc(C2c3[nH]c4ccccc4c3CCN2C(=O)Cc2nonc2C)c(F)c1 (stereo not drawn)	?	.	10µM	.
COCCn1c(-c2ccc(NC(C)=O)cc2)nc2c1c(=O)[nH]c(=O)n2CC(C)C	.	.	.	.
COc1cccc(-n2c(SCC(=O)NC3CCCC3)nnc2-c2ccco2)c1	.	.	2.08µM	.
COC(=O)[C@@]12CCCCN1[C@H](c1ccc(-c3ccccc3)cc1)[C@H]1C(=O)N(C)C(=O)[C@H]12	.	.	.	/
CC(=O)NCCCc1nc2ccccc2n1Cc1c(F)cccc1Cl	.	.	.	.
COc1cccc(N(C(=O)Cn2nnc(-c3ccc(Cl)cc3)n2)C(C(=O)NCC2CCCO2)c2ccc(C)cc2)c1 (stereo not drawn)	?	.	.	.
COc1ccc(Br)cc1CN1CCCCCC1	.	.	?	.
COc1cccc(C(=O)N/N=C/C(Br)=C/c2ccccc2)c1	.	.	13µM	.
COc1ccc(N2CCN(C(=O)CCc3ccc(S(=O)(=O)NC(C)(C)C)cc3)CC2)cc1	?	.	?	.
Cc1ccc(NC(=O)O/N=C/c2ccc(Br)cc2)cc1	.	.	.	.
Cc1onc(-c2c(Cl)cccc2Cl)c1C(=O)N1CCN(Cc2ccccc2)CC1	?	.	?	.

Screens from PubChem.
